{"source": "PubChem BioAssay AID504467", "about": "(National Center for Advancing Translational Sciences (NCATS), 2011)", "note": "Out of some 330,000 compounds screened, about 7,700 (2.3%) were called active. Another 26% or so got no clear call; they are omitted. Calls come from the whole dose curve; as a rule, active = well fitted inhibition curve with a large enough effect; inconclusive = small, poorly fitted or top-dose-only effect, or effect the other way; inactive = flat fitted curve, though single readings scatter. Many of the other results were omitted from the sample, so actives are more common in it than they were. % is set by controls: 0 for no effect and ±100 for the full control effect; potency is the fitted concentration of half-maximal effect."}
{"experiment": "qHTS screen for small molecules that inhibit ELG1-dependent DNA repair in human embryonic kidney (HEK293T) cells expressing luciferase-tagged ELG1; note: nearly all actives have a fitted effect of over 55% in size", "details": "HEK293T ELG1-luciferase reporter, luminescence, 16 h, DNA damage induced by 5-fluorouridine; series mostly up to 46.1 µM; activity change, negative = inhibition: at the top concentration", "how_it_was_run": "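Cells (2,000 per well) received 5-fluorouridine plus test compound or DMSO and were incubated 16 hr at 37 °C, 5% CO2. Luciferase activity was read by luminescence 30 min after ONE-Glo addition; signal suppression marked inhibition of damage-induced ELG1 function.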"}
{"smiles": "CC(=O)NC(Cc1c[nH]c2ccccc12)C(=O)O", "note": "(stereo unspecified)", "activity change, negative = inhibition": "-11% (inactive)"}
{"smiles": "COc1ccc(CNC(=O)C(c2ccc(O)cc2)N(Cc2ccco2)C(=O)c2snc(C(N)=O)c2N)cc1", "note": "(stereo unspecified)", "Potency": "6.51 µM (active)"}
{"smiles": "CN(C)C(CNC(=O)Cc1ccc([N+](=O)[O-])cc1)c1ccccc1", "note": "(stereo unspecified)", "activity change, negative = inhibition": "13.3% (inactive)"}
{"smiles": "CCOc1cccc(/C=N/NC(=S)NCCN2CCOCC2)c1O", "Potency": "13 µM (active)"}
{"smiles": "Cc1ccc(S(=O)(=O)N2CCN(C(=O)COC(=O)CNC(=O)c3ccc(C(C)(C)C)cc3)CC2)c(C)c1", "activity change, negative = inhibition": "0% (inactive)"}
{"smiles": "O=C1C(=O)N(CCN2CCOCC2)C(c2cccc(Cl)c2)/C1=C(/O)c1ccc2c(c1)OCO2", "note": "(stereo unspecified)", "activity change, negative = inhibition": "6.98% (inactive)"}
{"smiles": "COc1cc(OC)cc(-c2c(-c3ccc(F)cc3)c3cc(-c4ccc5cc[nH]c5c4)ccc3n2C)c1", "activity change, negative = inhibition": "27.6% (inactive)"}
{"smiles": "COc1cc(C(=O)NC2CCN(Cc3ccccc3)CC2)cc(Cl)c1OC(C)C", "activity change, negative = inhibition": "-12.8% (inactive)"}
{"smiles": "O=S(=O)(c1ccc(F)cc1)N1CCN=C1SCc1cccc(F)c1", "activity change, negative = inhibition": "0.508% (inactive)"}
{"smiles": "CCCSc1nc2c(c(=O)[nH]c(=O)n2C)n1CCc1ccccc1", "activity change, negative = inhibition": "-5.55% (inactive)"}
{"smiles": "C#CCOCCOCCOCCNc1nc(N2CCN(C(=O)[C@H](CCCN=C(N)N)n3cc(C(N)[C@@H](C)CC)nn3)CC2)nc(N2CCN(C(=O)[C@H](CO)n3cc([C@@H](N)C(C)C)nn3)CC2)n1", "note": "(stereo partly specified)", "activity change, negative = inhibition": "1.11% (inactive)"}
{"smiles": "O=C(C1CCC(=O)N(C2CC2)C1)N1CCN(c2ccc(Cl)cc2)CC1", "note": "(stereo unspecified)", "activity change, negative = inhibition": "-8.35% (inactive)"}
{"smiles": "Cc1cc(C)c2nc(N(CCN(C)C)C(=O)/C=C/c3cccs3)sc2c1", "activity change, negative = inhibition": "-3.07% (inactive)"}
{"smiles": "CCOc1ccc(NC(=O)c2cc(C)nc3ccccc23)cc1", "activity change, negative = inhibition": "-8.94% (inactive)"}
{"smiles": "CCCN(CCC)c1nc2c(C)cccn2c(=O)c1/C=C1/SC(=S)N(Cc2ccco2)C1=O", "activity change, negative = inhibition": "-8.81% (inactive)"}
{"smiles": "O=C(CCC(=O)c1cccs1)NCc1ccccc1", "activity change, negative = inhibition": "5.13% (inactive)"}
{"smiles": "COc1ccc(CCn2c(-c3ccco3)nc3nc4ccccc4nc32)cc1OC", "Potency": "4.61 µM (active)"}
{"smiles": "CCn1c2ccccc2c2cc(NC(=O)COC(=O)c3cc(S(=O)(=O)N4CCCCC4)ccc3Cl)ccc21", "activity change, negative = inhibition": "18.2% (inactive)"}
{"smiles": "CCOC(=O)CNC(=O)CSc1ccc2nnc(-c3cccnc3)n2n1", "activity change, negative = inhibition": "18.4% (inactive)"}
{"smiles": "CCOC(=O)c1[nH]c2ccc(OC)cc2c1NC(=O)N1CCOCC1", "activity change, negative = inhibition": "12.1% (inactive)"}
{"smiles": "COc1ccc(-n2cnnc2SCC(=O)Nc2cccc(S(N)(=O)=O)c2)cc1", "activity change, negative = inhibition": "-5.02% (inactive)"}
{"smiles": "COc1ccc2nc3n(c(=O)c2c1)-c1cc(C)ccc1C(=O)NC3Cc1ccc(O)cc1", "note": "(stereo unspecified)", "activity change, negative = inhibition": "-0.966% (inactive)"}
{"smiles": "CCOC(=O)N1CCN(C(=O)c2cn(C)c3ccc(S(=O)(=O)N(CC)CC)cc3c2=O)CC1", "activity change, negative = inhibition": "0.556% (inactive)"}
{"smiles": "CN(C)CCCN(C(=O)c1ccc(S(=O)(=O)N2CCCc3ccccc32)cc1)c1nc2ccc(F)cc2s1", "activity change, negative = inhibition": "0% (inactive)"}
{"smiles": "COc1ccc(CC(=O)N[C@@H]2c3cc(OC)c(OC)cc3C[C@H]2OCc2ccccc2)cc1", "activity change, negative = inhibition": "-4.29% (inactive)"}
{"smiles": "O=C(O)C(NS(=O)(=O)c1cccc2nsnc12)c1ccccc1", "note": "(stereo unspecified)", "activity change, negative = inhibition": "-7.45% (inactive)"}
{"smiles": "CN(C)CCCN(C(=O)COc1ccccc1)c1nc2c(Cl)cccc2s1", "activity change, negative = inhibition": "9.83% (inactive)"}
{"smiles": "Fc1ccc2[nH]c3c(N4CCN(Cc5ccc6c(c5)OCO6)CC4)ncnc3c2c1", "Potency": "13 µM (active)"}
{"smiles": "Cc1cc(=O)[nH]c(SCC(=O)N2c3ccccc3CC2C)n1", "note": "(stereo unspecified)", "activity change, negative = inhibition": "11.9% (inactive)"}
{"smiles": "O=C(C1CCN(C2CCN(Cc3ccc4cc(F)ccc4n3)CC2)CC1)N1CCCC1", "Potency": "13 µM (active)"}
{"smiles": "COc1ccccc1/C=C1\\SC(=O)N(CCC(=O)N(C)C2CCS(=O)(=O)C2)C1=O", "note": "(stereo unspecified)", "activity change, negative = inhibition": "-1.47% (inactive)"}
